The list is not random: actives were taken first. Their share in the collection is about 1.5%.
FBPA coupling cs: qHTS Assay for Inhibitors of Fructose-1,6-bisphosphate Aldolase from Giardia Lamblia: Coupling assay counterscreen; coupling enzyme system counterscreen, AmpLite Red fluorescence; activity change, negative = inhibition, % at 58.2 µM, hits read low; actives 0.67% (n = 290,000); AID 2472, 2010; in the data active means activity change below about -30%; further: on the % scale 0 is the no-effect control and ±100 the full control effect
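First, compound is pin-transferred into glyceraldehyde-3-phosphate coupling-enzyme reagent at 57.5 uM final and held 10 min at RT. Next, substrate, coupling system and AmpLite Red are added. After 20 min RT, fluorescence (525/598 nm) is read.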
TrxR1 inh: qHTS Assay for Inhibitors of Mammalian Selenoprotein Thioredoxin Reductase 1 (TrxR1): qHTS | Thioredoxin reductase 1, cytoplasmic (Rattus norvegicus), O89049 | recombinant rTrxR1, NADPH fluorescence consumption, selenite substrate | Potency, µM (highest dose often 114 µM), without a hit: at the top dose activity change, negative = inhibition, usual class: inhibitors | actives 1% (n = 390,000) | AID 588453, 2011; further: potency means the concentration at half of the fitted maximal effect; on the % scale 0 is the no-effect control and ±100 the full control effect; nearly all actives have a fitted effect of over 65% in size
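Rat TrxR1 (90 nM in the dispensed reagent) was pre-reduced with 400 uM NADPH for 5 min at room temperature, then incubated with compound for 15 min. After 400 uM selenite was added, NADPH fluorescence (Ex 340/Em 450 nm) was followed for 8 min.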
Eya2 phos inh: qHTS Assay for Inhibitors of the Phosphatase Activity of Eya2 | Protein phosphatase EYA2 (Homo sapiens), O00167 | recombinant Eya2, OMFP fluorescence dephosphorylation (OMFP is methylfluorescein phosphate) | Potency, µM (series often up to 76.9 µM), without a hit: at the top dose activity, negative = inhibition, actives largely listed as inhibitors | actives 0.006% (n = 330,000) | AID 488837, 2010; further: potency means the concentration at half of the fitted maximal effect; on the % scale 0 is the no-effect control and ±100 the full control effect
Target sequence (O00167 whole entry, looked up): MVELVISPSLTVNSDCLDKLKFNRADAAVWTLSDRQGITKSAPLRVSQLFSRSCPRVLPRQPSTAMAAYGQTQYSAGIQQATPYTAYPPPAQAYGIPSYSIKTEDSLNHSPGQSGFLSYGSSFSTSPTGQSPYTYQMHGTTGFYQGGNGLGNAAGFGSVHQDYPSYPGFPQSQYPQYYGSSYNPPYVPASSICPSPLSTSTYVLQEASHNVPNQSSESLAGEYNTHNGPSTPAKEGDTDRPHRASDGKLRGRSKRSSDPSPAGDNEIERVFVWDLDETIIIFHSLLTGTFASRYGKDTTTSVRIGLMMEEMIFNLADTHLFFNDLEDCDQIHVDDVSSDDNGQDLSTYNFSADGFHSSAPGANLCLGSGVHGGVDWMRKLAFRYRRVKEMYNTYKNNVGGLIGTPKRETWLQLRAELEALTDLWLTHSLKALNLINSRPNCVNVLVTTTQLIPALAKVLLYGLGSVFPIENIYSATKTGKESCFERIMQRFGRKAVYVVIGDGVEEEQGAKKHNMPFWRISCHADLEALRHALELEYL
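Eya2 protein (added as 0.2 uM solution) was preincubated with compound for 10 min at ambient temperature in 50 mM HEPES pH 7.5, 50 mM NaCl, 5 uM MgCl2, 0.05% BSA, 1 mM DTT. OMFP (added at 50 uM) then reacted 10 min; fluorescence read at 485/525 nm.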
mIDH1 inhibitor: qHTS for Inhibitors of mutant isocitrate dehydrogenase 1 (IDH1): qHTS; Potency, µM (top dose mostly 76.6 µM), for the others: at the highest dose activity change, negative = inhibition, actives largely listed as inhibitors; actives 0.093% (n = 390,000); IDH1-R132H enzyme, NADPH consumption, diaphorase/resazurin fluorescence; AID 602179, 2012; further: potency means the concentration at half of the fitted maximal effect; on the % scale 0 is the no-effect control and ±100 the full control effect; nearly all actives have a fitted effect of over 65% in size
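IDH1-R132H (0.5 ug/mL) preincubated 30 min with compound, then NADPH (0.016 mM) and alpha-KG (2 mM) added; 80 min at RT, pH 7.5. Remaining NADPH coupled via diaphorase/resazurin to fluorescence (540/590 nm); concentration-response curves normalized to no-enzyme control.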
TrxR1 substrate: qHTS Assay for Substrates of Mammalian Selenoprotein Thioredoxin Reductase 1 (TrxR1): qHTS; Thioredoxin reductase 1, cytoplasmic (Rattus norvegicus), O89049; actives 0.01% (n = 390,000); purified TrxR1 substrate turnover, NADPH consumption readout; Potency, µM (series often up to 114 µM), inactives show at the top dose activity change, negative = substrate turnover; further: potency means the concentration at half of the fitted maximal effect; on the % scale 0 is the no-effect control and ±100 the full control effect; nearly all actives have a fitted effect of over 50% in size
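Rat TrxR1, dispensed at 90 nM, was prereduced with 400 uM NADPH (final) for 5 min at ~22 deg C, then incubated with compound 15 min before 400 uM selenite. A first-read NADPH fluorescence drop versus no-compound background flagged substrates.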
IDH1 autofl: qHTS for Inhibitors of mutant isocitrate dehydrogenase 1 (IDH1): Cherrypicks Autofluorescence Interference. inhibition of signal, % at 51.2 µM. Resorufin detection reagent fluorescence interference, cell-free. shares compounds with mIDH1 inhibitor. 750 tested, under 10 active. AID 623980, 2012;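 further: 0% = wells with normal resorufin and full inhibition = wells lacking resorufin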
WT IDH1 inh: qHTS for Inhibitors of mutant isocitrate dehydrogenase 1 (IDH1): Cherrypicks in WT IDH1; WT IDH1 enzyme, NADPH diaphorase/resazurin fluorescence; actives 9% (n = 750); shares compounds with mIDH1 inhibitor; Potency, µM (top dose mostly 115 µM), for inactives: at the highest dose activity change, negative = inhibition, actives largely listed as inhibitors;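 further: potency means the concentration at half of the fitted maximal effect; 0% = full WT IDH1 enzyme control and full inhibition = no enzyme wells; nearly all actives have a fitted effect of over 55% in size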
IDH1 R132H conf: qHTS for Inhibitors of mutant isocitrate dehydrogenase 1 (IDH1): Confirmation of Cherrypicks | shares compounds with mIDH1 inhibitor | IDH1 R132H enzyme, NADPH diaphorase/resazurin fluorescence | Potency, µM (titrated, usually from 76.6 µM), without a hit: top-dose activity change, negative = inhibition, hits mostly inhibitors | actives 83% (n = 750) | AID 624002, 2012; further: potency means the concentration at half of the fitted maximal effect; nearly all actives have a fitted effect of over 50% in size
Starred values were filed as active, the others as inactive; ? = inconclusive; . = no result given; [ ] = remark or other dose. Unless noted, the call rests on the fitted dose curve; in most records, active means well fitted curve in the direction sought with a large enough effect; inconclusive means small, poorly fitted or top-dose-only effect, or another doubt; inactive means no such curve, though single readings can be large; an effect the other way counts as inactive or inconclusive.

SMILES | FBPA coupling cs | TrxR1 inh | Eya2 phos inh | mIDH1 inhibitor | TrxR1 substrate | IDH1 autofl | WT IDH1 inh | IDH1 R132H conf
COc1ccc(C)cc1NC(=O)c1ccc2c(SCC(=O)O)c3c(nc2c1)CCCC3 | 5 | -3% | -4% | 0% | -4% | . | . | .
O=C(N/N=C1/C[C@@H](O)[C@@H](O)[C@@H]2[C@@H]3C(=O)N(C[C@@H]4CCCO4)C(=O)[C@H]3CC[C@H]12)OCc1ccccc1 | 4 | . | . | . | . | . | . | .
Cc1ccc(OCCCSc2nc(-c3ccc(C(C)(C)C)cc3)nc3cc(=O)[nH]n23)cc1C | . | 6%[57.1 µM] | . | 40µM* | 18%[57.1 µM] | 0 | ? | 25µM*
Cc1ccc(S(=O)(=O)c2cnc(-c3ccccc3)[nH]c2=O)cc1 | . | 13% | . | . | 2% | . | . | .
CN(C(=O)CSc1nc(-c2ccc(C(C)(C)C)cc2)c(C#N)c(=O)[nH]1)C1CCCCC1 | 13 | -7% | 12% | ? | -3% | 0 | ? | 45µM*
COc1ccc(C(C(=O)Nc2ccc(C(C)C)cc2)N(Cc2ccco2)C(=O)CC2NC(=O)NC2=O)cc1 (centres undefined) | -5 | 32%[57.1 µM] | -2% | ? | -16%[57.1 µM] | -10 | -6% | 32µM*
Oc1ccccc1N=Cc1c(O)ccc2ccccc12 | -27 | -6% | ? | 12% | -5% | . | . | .
COc1ccc(N2CCN(CCC(N)=O)CC2)cc1 | 4 | 10%[57.1 µM] | -14% | -2% | 10%[57.1 µM] | . | . | .
CC(C)Cc1nnc(NS(=O)(=O)c2ccc([N+](=O)[O-])cc2)s1 | 5 | 8%[57.1 µM] | 5% | 12% | -11% | . | . | .
COc1ccc(-c2csc3nc(C)nc(N4CCCCC4)c23)cc1OC | 9 | 16%[57.1 µM] | -16% | ? | -1%[57.1 µM] | -7 | 4% | 32µM*
CCC1(c2ccc(O)cc2)NC(=O)NC1=O (centres undefined) | 0 | . | . | . | . | . | . | .
CCCCN(Cc1cc2cc(C)ccc2[nH]c1=O)C(=O)c1ccccn1 | -5 | 29% | 18% | -4% | 6% | . | . | .
COc1cc(OC)cc(-c2nnc3n2N=C(c2ccc(OC)cc2OC)CS3)c1 | -2 | . | . | . | . | . | . | .
Cc1ccc(C)c(S(=O)(=O)Nc2ccc3[nH]c(=O)[nH]c3c2)c1 | -2 | -5% | 10% | 10% | -5% | . | . | .
COc1cc(Cl)c(C)cc1NC(=O)c1ccc2c(SCC(=O)O)c3c(nc2c1)CCCC3 | 12 | 24%[57.1 µM] | -10% | ? | 1%[57.1 µM] | 5 | ? | 28µM*
COc1ccccc1C(=O)NC(=S)Nc1cccc2cc(O)ccc12 | . | ? | . | -3% | -5% | . | . | .
CC(C)(C)c1c(Cl)c(O)c(-c2ccccc2)c(=O)n1-c1ccccc1 | 5 | 0%[57.1 µM] | 10% | 46µM* | -2%[57.1 µM] | -3 | ? | ?
CCn1c2ccccc2c2cc(C3C(C#N)=C(N)Oc4n[nH]c(COC)c43)ccc21 (centres undefined) | -8 | 8%[57.1 µM] | 6% | 52µM* | 11%[57.1 µM] | 4 | -4% | 20µM*
C[n+]1ccc(/C=C/c2ccc([N+](C)(C)C)cc2)c2ccccc21 | . | -33% | . | . | -12% | . | . | .
CCOc1ccc(CCN2C(=O)C(=O)N([C@@H](Cc3ccc(O)cc3)CN3CCC[C@@H]3CN3C(=O)C(=O)NC[C@@H]3Cc3ccccc3)C[C@@H]2Cc2ccccc2)cc1 | . | 12% | . | 32µM* | -2% | -6 | 5% | 10µM*
Cc1ccc(C(=O)OC[C@H]2O[C@H](Cl)C[C@@H]2OC(=O)c2ccc(C)cc2)cc1 | 2 | . | . | . | . | . | . | .
COC(=O)[C@@H](NC(=O)N1CCc2nc(-c3ccccc3)c3c(c2C1)CO[C@@H](C)C3)C(C)C | 0 | . | . | . | . | . | . | .
N#Cc1cccc2c1-c1ccccc1/C2=N/NC(N)=S | -2 | ? | -5% | 0% | 4%[57.1 µM] | . | . | .
C=CCOC(=O)N[C@H](/C(C(=O)OC)=C(\C)NCc1ccccc1)c1ccc(Br)cc1 | -7 | . | . | . | . | . | . | .

From PubChem BioAssay
